NS1 inh: influenza NS1 inhibition | Potency, µM (series often up to 46.1 µM) | hit rate 0.4% among 270,000 | AID 2326; further: actives are rising curves; nearly all actives have a fitted effect of over 50% in size
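Growth recovery, yeast-based: influenza A NS1 expressed in S. cerevisiae causes slow growth, and suppressors are detected by OD600. The parent strain without NS1 is used as positive control.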
AMA1-RON2 inh: disrupts binding of P. falciparum AMA1 to RON2 | AlphaScreen AMA1-biotinylated RON2 peptide binding | Potency, µM (top dose mostly 58.2 µM), actives largely listed as inhibitors | hit rate 0.2% among 360,000 | AID 720542; active means well fitted inhibition curve with a large enough effect; inconclusive means small, poorly fitted or top-dose-only effect; inactive means no such curve, though single readings can be large or run the other way; further: nearly all actives have a fitted effect of over 45% in size
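AMA1 (3D7) with his tag at 25 nM final met compounds first, then biotinylated RON2 peptide at 25 nM; detection used donor plus acceptor beads, 10 µg/mL apiece, read by AlphaScreen after 30 min at room temperature.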
SARS PLP yeast: blocks SARS-CoV papain-like protease in a yeast assay; hit rate 0.19% among 330,000; Potency, µM (top dose mostly 32.9 µM), actives largely listed as activators; AID 485353; S. cerevisiae expressing SARS-CoV PLpro, growth rescue; further: nearly all actives have a fitted effect of over 55% in size
Numbers stand for hits; – = inactive; ? = inconclusive; · = not tested or not shown; [ ] = dose if it differs, or a comment. Sampled rows, rich in hits. Any-hit rate of the full collection: about 0.65%. Unless noted, the call rests on the fitted dose curve.

SMILES	NS1 inh	AMA1-RON2 inh	SARS PLP yeast
Cc1cccn2c(=O)c(C(=O)NCCCN3CC(C)CC(C)C3)c(O)nc12 (configuration not stated)	·	–	–
COc1cc(O)c(C(CCN2CCN(c3ccccc3)CC2)c2ccc(N(C)C)cc2)c(OC)c1 (configuration not stated)	–	11µM	–
CCCC1CC(CSC(=N)N)OC1=O (configuration not stated)	–	–	14µM
Cc1ccc(-c2nc3c(c(SCC(=O)Nc4cccc(C(=O)O)c4)n2)Cc2cccc(C)c2O3)cc1	·	·	–
Cc1cc(N(C)C)ccc1N=Nc1ccc(N)cc1	·	14µM	·
O=C(CCNC(=O)c1ccc([N+](=O)[O-])cc1)NNC(=O)c1ccncc1	–	–	6.3µM
Cc1ccc(CN2CCN(/N=C/c3ccccc3)CC2)cc1	–	–	–
COc1ccc(C(C#N)=C2C=CC(=NO)C(C)=C2Cl)cc1	·	3.2µM	·
O=C(c1ccc2ccccc2c1)N1CCN(Cc2ccccc2)CC1	–	–	–
CC(=C/c1ccccc1)/C=N/N1CCN(Cc2ccc(C)cc2)CC1	–	–	–
O=C(Nc1ccccc1)c1ccc(Nc2c([N+](=O)[O-])cc([N+](=O)[O-])c3ccccc23)cc1	–	–	–
Cn1ccc2cc(-c3ccc4ncnc(NCc5cccnc5)c4c3)ccc21	·	·	–
NS(=O)(=O)c1ccc(NC(=O)CSc2nc(Nc3ccccc3)nc(N3CCOCC3)n2)cc1	–	–	–
CC(=O)NCCc1ccc(O)c(O)c1	–	·	·
COc1ccc([C@]23Cc4ccccc4C(O2)C2=C(O3)C(=O)c3ccccc3C2=O)cc1	–	·	–[6.58 µM]
O=C1c2ccccc2-c2onc3ccc(N4CCCC4)c1c23	·	?	–
Cc1cccc(N(C)S(=O)(=O)c2nnc(NC(=O)C3CCCCC3)s2)c1	·	·	–
CCCCn1c(N)c(N(CCOC)C(=O)c2ccc(S(=O)(=O)N3CCCCCC3)cc2)c(=O)[nH]c1=O	·	–	–
COc1ccc(N2CCN(Cc3csc(C)c3-c3ccc(C)cc3)CC2)cc1	–	10µM	–
COc1ccccc1N1CCN(Cc2cc3c(cc2Br)OCCO3)CC1	–	?	–
COc1cc(O)c(C(CCN2CCOCC2)c2ccc3c(c2)OCO3)c(OC)c1 (configuration not stated)	–	–	–
CCN(CC)c1ccc(Nc2nc(-c3cccnc3)cs2)cc1	–	28µM	–
COC(=O)[C@@H]1O[C@@H](SCCN)[C@@H](O)[C@H](O)[C@H]1O	–	·	·
O=[N+]([O-])c1cc(Br)c(Nc2ccccc2)c([N+](=O)[O-])c1	–	25µM	–
COc1ccc2oc(C(=O)N3CCCc4ccccc43)c(C)c2c1	·	–	–
SMILES	NS1 inh	AMA1-RON2 inh	SARS PLP yeast
N=C(N)c1ccc(/C=C\c2ccc(C(=N)N)cc2)cc1	–	·	·
CCCCCCCCN1C(=O)[C@H](CC(=O)N2CCSCC2)C[C@@]2(C(=O)OC)CC(C)(C)CC=C12	·	–	·
CN(C)c1ccc(Nc2nc(-c3cccnc3)cs2)cc1	–	?	–
CCC(NC(C)C)C(O)c1ccc(O)c(O)c1 (configuration not stated)	–	–	–
CCCCN1C(=O)/C(=C/C=C2\SCCN2C)SC1=S	·	10µM	–
COc1ccc(C(C#N)=C2C=C(Cl)C(=NO)C=C2Cl)cc1	·	22µM	·
COc1ccc(N2CCN(CC(=O)Nc3c(C)cc(C)cc3C)CC2)cc1	–	–	–
CC(/C=N/N1CCN(Cc2ccccc2)CC1)=C\c1ccccc1	·	13µM	–
Nc1ccc(N=Nc2ccc(N)cc2)cc1	·	–	–
CCOC(=O)/C(C#N)=C(/C)c1ccc(OC)cc1	–	–	–
CC12CCC(C(=O)N(CSC(=S)N/N=C\c3ccccc3O)C1=O)C2(C)C (configuration not stated)	–	20µM	–
NC(=S)N/N=C/c1ccc(-n2nncc2-c2ccc(Cl)cc2)cc1	–	–	10µM
COc1cc2c(cc1OC)-c1cc(=Nc3c(C)cc(C)cc3C)n(C)c(=O)n1CC2	–	·	·
CCCCCCCCCCCCCCCCCC(=O)NCC(COP(=O)([O-])OCC[N+](C)(C)C)OCC (configuration not stated)	–	·	·
CCCCC[CH2][Hg][S]C1=C2N=CNC2NC(N)=N1 (configuration not stated)	–	·	·
CC(=O)Oc1cc2cccc(OC(C)=O)c(=O)c2c(OC(C)=O)c1OC(C)=O	–	1.8µM	8.9µM
O=C(O)C[SH+]CC(=O)O.O=C(O)C[SH+]CC(=O)O.[Cu]	–	·	·
COc1cc(O)c(C(CCN2CCOCC2)c2ccc(N(C)C)cc2)c(OC)c1 (configuration not stated)	–	20µM	–
CC12CCC(C(=O)N(CC(O)CN3CCN(Cc4ccccc4)CC3)C1=O)C2(C)C (configuration not stated)	–	–	–
COc1ccc(C(=N/O)/C(=N/O)c2ccc(OC)cc2)cc1	–	–	–
CNCCc1ccc(O)c(O)c1	–	7.1µM	·
COc1ccc(C(CCN2CCN(c3ccccc3)CC2)c2c(O)cc(OC)cc2OC)cc1 (configuration not stated)	–	?	–
Cc1ccccc1N1CCN(C2CCCN(C(=O)CCc3c(C)noc3C)C2)CC1 (configuration not stated)	–	–	–
CN1CCS/C1=C/C=C1\SC(=S)N(CC(=O)O)C1=O	–	–	–
Cc1ccc([C@@]2(C)CC/C(=N/N=C3\CC[C@](C)(c4ccc(C)c(C)c4)c4cc(C)c(C)cc43)c3cc(C)c(C)cc32)cc1C	–	·	·
SMILES	NS1 inh	AMA1-RON2 inh	SARS PLP yeast
COc1cc2cccc(OC)c(=O)c2c(O)c1OC	–	–	–
CCN(CC)c1ccc(NC(=O)CN(C)Cc2cccs2)cc1	–	13µM	–
COc1ccc(N2CCN(Cc3cc4c(cc3Br)OCCO4)CC2)cc1	–	13µM	–
Cc1ccc(NC(=O)CN(C)Cc2cccs2)cc1Cl	–	–	–
CCC(c1ccc(O)c(O)c1)C(CC)c1ccc(O)c(O)c1 (configuration not stated)	·	25µM	·
CC1CCCCN1CC(=O)Nc1ccc(Oc2ccccc2)cc1 (configuration not stated)	–	–	–
CC1CCCCN1CC(=O)Nc1ccc(N2CCCCCC2)cc1 (configuration not stated)	–	28µM	–
CN1CCC(N(C)C(=O)c2cc(-c3ccccc3Cl)nc3ccccc23)CC1	·	–	–
O=C1CNC(=S)N1C1CCCCCC1	–	–	–
CCCCCCC1CC(CSC(=N)N)OC1=O (configuration not stated)	–	–	–
[ClH+][Cu][ClH+].[Cu].[OH2+]c1ccc2ccccc2c1CN1CCCCC1.[OH2+]c1ccc2ccccc2c1CN1CCCCC1	–	·	·
COc1cccc(-c2cc(C(F)(F)F)n3nc(C(=O)N4CCCCC4c4cccnc4)cc3n2)c1 (configuration not stated)	·	–	–
O=C1c2ccccc2C(=O)c2c1cccc2N1CCCC1	–	13µM	–
O=C(CCNC(=O)c1ccc([N+](=O)[O-])cc1)Nc1ccc(F)cc1	–	–	–
Cc1ccc(/C=N/N2CCN(Cc3ccccc3)CC2)cc1	·	13µM	–
COc1cc(C)cc2c(-c3c(O)cc(O)c4c3C[C@H](C)N[C@@H]4C)cc(-c3cc(-c4c(O)cc(O)c5c4C[C@H](C)N[C@@H]5C)c4cc(C)cc(OC)c4c3O)c(O)c12	7.9µM	·	·
NC(=S)N/N=C/c1ccc(/C=N/NC(N)=S)cc1	–	–	–
